About 79,000 compounds went through this panel and 15% of them were active in at least one assay; those are over-represented in the sample as a whole. The source made the active and inactive calls. No stated cut-off is given here; in the data, active means growth inhibition above about 70%; inactive means the rest. Where a SMILES comes first, the peptide text is derived from it.
Assay: NCI Yeast Anticancer Drug Screen. Data for the mlh1 rad18 strain (AID 175)
Conditions: S. cerevisiae mlh1 rad18 strain growth inhibition; at 50.0 µM; active compounds read high
Method in brief: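 A repair-deficient yeast strain is exposed to test compound, and growth is scored relative to vehicle-treated controls.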

| Structure (SMILES) | growth inhibition |
| --- | --- |
| CO[C@H]1C=CO[C@@]2(C)Oc3c(C)c(O)c4c(O)c(c(CN5CCN(C)CC5)c(O)c4c3C2=O)NC(=O)/C(C)=C\C=C[C@H](C)[C@H](O)C(C)[C@@H](O)C(C)[C@H](OC(C)=O)[C@@H]1C (stereo not given in full) | -34.4% (inactive) |
| Cc1ccc2ccccc2c1CC(=O)NN | -8.95% (inactive) |
| CCOC(=O)c1c(C)nc(C)c(C(=O)OCC)c1-c1ccnc2ccccc12 | 5.1% (inactive) |
| O=C(O)Cc1ccc(-c2ccccc2)[nH]1 | -12% (inactive) |
| O=C(Nc1ccc(Cl)cc1)c1ccc(Cl)cc1Cl | -0.15% (inactive) |
| C=CCc1ccc(OC(=O)Nc2ccc(S(=O)(=O)NC3CCCCC3)cc2)c(OC)c1 | 44.4% (inactive) |
| O=C(O)C(O)c1ccc(Cl)cc1Cl (stereo not given) | 1.35% (inactive) |
| COC(=O)c1nc[nH]c1C(=O)OC | 12.6% (inactive) |
| O=S(=O)(Nc1ccnn1-c1ccccc1)c1ccc(NC(=S)Nc2ccccc2)cc1 | 65.5% (inactive) |
| CCn1cc2c(=O)n3ncn(-c4ccc(Br)cc4)c3nc2n1 | -12.2% (inactive) |
| Oc1ccccc1C=Nc1ccccc1N=Cc1ccccc1O.[Zn] | 12.9% (inactive) |
| CC(C)C(CN)(c1ccccc1)c1ccccc1 | -10.9% (inactive) |
| CS(=O)CC(=N\N)/C(CS(C)=O)=N/N (stereo not given) | -5.75% (inactive) |
| CC(=O)N(C)c1ccc(NC(=S)NC(=O)c2cccc([N+](=O)[O-])c2)cc1 | 7.05% (inactive) |
| C[C@@H]1CC[C@]2(C)C3(C)CC[C@]2(OC3=O)[C@@]12CC(c1ccoc1)OC2=O (stereo not given in full) | -42.3% (inactive) |
| CS(=O)(=O)OCCC(COS(C)(=O)=O)NC(=O)c1ccccc1 (stereo not given) | -4.95% (inactive) |
| Cc1ccc2[nH]c(C)c(C(=O)c3ccncc3)c2c1 | -9.45% (inactive) |
| Nc1ccc(N=Nc2ccccc2)c(N)c1 | 28.6% (inactive) |
| NC(N)=NCCCS | 7.05% (inactive) |
| Cc1ccc(N(C(=O)CC(=O)N/N=C/c2ccccc2O)C(=O)c2ccccc2)cc1 | -10.8% (inactive) |

| Structure (SMILES) | growth inhibition |
| --- | --- |
| O=C(O)c1ncn2c(=O)n(CCCl)nnc12 | 9.2% (inactive) |
| CCc1c(C)c2cc(N)ccc2[nH]c1=O | 6.45% (inactive) |
| Oc1cc(CN2CCOCC2)c(O)c(CN2CCOCC2)c1CN1CCOCC1 | -3.3% (inactive) |
| CCC(C)C(N)C(=O)NC(Cc1ccc(O)cc1)C(=O)O (stereo not drawn) (H-Ile-Tyr-OH; configuration not given here) | 21.2% (inactive) |
| Clc1ccc2c(NCCCCN=Cc3ccccc3)ccnc2c1 | -12.7% (inactive) |
| CC(=O)Oc1cccc(CN2CCc3ccccc3C2)c1 | -24.1% (inactive) |
| C=C(C)CC1(C)C(=O)CCC1O (stereo not given) | 6.25% (inactive) |
| CCCNCC(O)CNc1ccc(Cl)cc1 (stereo not given) | 5.65% (inactive) |
| CCOC(=O)C(C)CC(C)C(=O)OCC (stereo not given) | 2.5% (inactive) |
| CC(=O)Nc1ccn(C2OC(COC(C)=O)C(OC(C)=O)C(OC(C)=O)C2OC(C)=O)c(=O)n1 (stereo not given) | 5.55% (inactive) |
| NC(=O)c1ccc[n+](CC(=O)Nc2ccccc2)c1 | 3.8% (inactive) |
| C/C=C(/c1ccccc1)c1ccc(N(C)C)cc1 | 4.35% (inactive) |
| CCCCNC(=O)Oc1c(Cl)cc(Cl)c(Cl)c1[N+](=O)[O-] | 21.2% (inactive) |
| CSc1ncnc2c1ccn2C1OC(COP(=O)(O)O)C(O)C1O (stereo not given) | -2.15% (inactive) |
| NC(=O)C1C[C@@H](O)CN1C(=O)c1ccc2c(c1)OCO2 (stereo not given in full) | 1.25% (inactive) |
| Cc1c(Cl)cc([N+](=O)[O-])cc1Cl | 5.25% (inactive) |
| N/N=C(\N)SCc1ccc(N=C=S)cc1 | 15.5% (inactive) |
| COc1cccc(CN(CC(=O)O)S(=O)(=O)c2ccc(C)cc2)c1 | 6.85% (inactive) |
| Cc1cc(CN2CCCCC2)c(O)c(CN2CCCCC2)c1 | -7.05% (inactive) |
| COc1cc(C(=O)Nc2cccc(Cl)c2Cl)cc(OC)c1OC | 10.9% (inactive) |
